# According to the supplement of paper PMC9262897, “Low-cost anti-mycobacterial drug discovery using engineered E. coli” (Nature Communications, 2022):
# Where a name gives a salt, the structure may show the parent alone. ± gives the standard deviation of the averaged measurements.
# Key:
# Assay in all cases: growth (OD600 after 10 h); higher = more growth (less inhibition)
# [1] = system: E. coli TESEC Alr+ wild-type control; conditions: compound 0.1 mM; raw OD600 reference: median of DMSO wells 0.241, cell-free background 0.041
# Description: (§1)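 TESEC Mtb Alr E. coli, or the Alr+ wild-type control, in 384-well plates with Prestwick library compounds at 0.1 mM and 1% DMSO, across arabinose induction levels of 1E3 to 1E7 nM. Growth is read as OD600 after 10 h at 37 °C in triplicate biological replicates.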
# [2] = system: E. coli TESEC Mtb Alr; conditions: compound 0.1 mM
# Description: as §1
# [3] = system: E. coli TESEC Mtb Asd; conditions: compound 0.1 mM
# Description: (§2)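 TESEC E. coli strains in which the native enzyme is deleted and replaced by arabinose-inducible Mtb Asd, DapB, CysH or TrpD, each grown in its selective medium. Strains were screened against the Prestwick library at 0.1 mM and 1% DMSO in 384-well format at low and high arabinose induction. Growth is read as OD600 after 10 h in triplicate.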
# [4] = system: E. coli TESEC Mtb DapB; conditions: compound 0.1 mM
# Description: as §2
# [5] = system: E. coli TESEC Alr+ wild-type control; conditions: compound 0.1 mM; raw OD600 reference: median of DMSO wells 0.49, cell-free background 0.052
# Description: (§3)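 TESEC Mtb Alr E. coli (ΔaraC ΔtolC ΔentC Δalr ΔdadX, arabinose-inducible Mtb Alr) or the Alr+ wild-type control strain, grown in defined M9-fructose medium without D-alanine in 96-well plates with Prestwick library compounds at 0.1 mM and 1% DMSO. Low Alr induction is 0.1 µM arabinose and high induction is 10 mM arabinose.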
# [6] = system: E. coli TESEC Mtb Alr; conditions: compound 0.1 mM; remark: listed apart in the source
# Description: as §3
# [7] = arabinose 1000 nM, raw OD600 reference: median of DMSO wells 0.294, cell-free background 0.041
# [8] = arabinose 10000 nM, raw OD600 reference: median of DMSO wells 0.264, cell-free background 0.041
# [9] = arabinose 100000 nM, raw OD600 reference: median of DMSO wells 0.201, cell-free background 0.041
# [10] = arabinose 1000000 nM, raw OD600 reference: median of DMSO wells 0.193, cell-free background 0.041
# [11] = arabinose 10000000 nM, raw OD600 reference: median of DMSO wells 0.146, cell-free background 0.041
# [12] = arabinose induction (level): High, raw OD600 reference: median of DMSO wells 0.331, cell-free background 0.041
# [13] = arabinose induction (level): Low, raw OD600 reference: median of DMSO wells 0.417, cell-free background 0.041
# [14] = arabinose induction (level): High, raw OD600 reference: median of DMSO wells […], cell-free background 0.041
# [15] = arabinose induction (level): Low, raw OD600 reference: median of DMSO wells 0.227, cell-free background 0.041
# [16] = arabinose 100 nM, raw OD600 reference: median of DMSO wells 0.413, cell-free background 0.052
# [17] = arabinose 10000000 nM, raw OD600 reference: median of DMSO wells […], cell-free background 0.052
Compound,growth [1],"growth [2, 7]","growth [2, 8]","growth [2, 9]","growth [2, 10]","growth [2, 11]","growth [3, 12]","growth [3, 13]","growth [4, 14]","growth [4, 15]",growth [5],"growth [6, 16]","growth [6, 17]"
CNC(=C[N+](=O)[O-])NCCSCc1ccc(CN(C)C)o1 [Ranitidine hydrochloride],0.235 ± 0.0096,0.283 ± 0.015,0.252 ± 0.0043,0.203 ± 0.0086,0.179 ± 0.0036,0.1447 ± 0.0011,0.323 ± 0.037,0.455 ± 0.058,0.191 ± 0.011,0.234 ± 0.032,0.485 ± 0.064,0.408 ± 0.0097,0.338 ± 0.0081
Cc1ncc(C[n+]2csc(CCO)c2C)c(N)n1 [Thiamine hydrochloride],0.246 ± 0.0087,0.295 ± 0.0076,0.251 ± 0.0027,0.174 ± 0.014,0.185 ± 0.0064,0.129 ± 0.0017,0.354 ± 0.062,0.418 ± 0.062,0.227 ± 0.024,0.217 ± 0.015,0.451 ± 0.011,0.42 ± 0.0059,0.362 ± 0.02
CN(C)C/C=C(/c1ccc(Br)cc1)c1cccnc1 [Zimelidine dihydrochloride monohydrate],0.2066 ± 0.0016,0.261 ± 0.0081,0.255 ± 0.028,0.192 ± 0.028,0.153 ± 0.0035,0.134 ± 0.0035,0.237 ± 0.037,0.413 ± 0.022,0.168 ± 0.0086,0.261 ± 0.12,0.445 ± 0.04,0.397 ± 0.01,0.303 ± 0.028
CC1c2cccc(O)c2C(O)=C2C(=O)C3(O)C(O)=C(C(N)=O)C(=O)C(N(C)C)C3C(O)C21 (centres undefined) [Doxycycline hydrochloride],0.0447 ± 0.00093,0.0433 ± 0.002,0.0456 ± 0.001,0.04713 ± 0.00031,0.0487 ± 0.0075,0.0461 ± 0.0007,0.0572 ± 0.0053,0.0534 ± 0.0016,0.0563 ± 0.00081,0.0531 ± 0.0036,0.0579 ± 0.0011,0.0647 ± 0.0031,0.0602 ± 0.0014
COCC1=C(C(=O)OC(C)OC(=O)OC(C)C)N2C(=O)[C@@H](NC(=O)/C(=N\OC)c3csc(N)n3)[C@H]2SC1 (some centres undefined) [Cefpodoxime proxetil],0.2132 ± 0.002,0.116 ± 0.0091,0.0588 ± 0.0019,0.22 ± 0.011,0.166 ± 0.008,0.165 ± 0.0036,0.215 ± 0.051,0.179 ± 0.034,0.202 ± 0.05,0.285 ± 0.049,0.425 ± 0.044,0.0545 ± 0.0063,0.278 ± 0.016
CC(C)(C(=O)O)c1ccc(C(O)CCCN2CCC(C(O)(c3ccccc3)c3ccccc3)CC2)cc1 (centres undefined) [Fexofenadine HCl],0.228 ± 0.0075,0.314 ± 0.0088,0.285 ± 0.0078,0.212 ± 0.017,0.184 ± 0.011,0.157 ± 0.0041,0.235 ± 0.015,0.348 ± 0.069,0.201 ± 0.025,0.266 ± 0.036,0.567 ± 0.054,0.431 ± 0.0065,0.309 ± 0.013
CC[C@H](C)[C@H]1O[C@]2(CC[C@@H]1C)C[C@@H]1C[C@@H](CC=C(C)C(O[C@H]3C[C@H](OC)[C@@H](O[C@H]4C[C@H](OC)[C@@H](O)[C@H](C)O4)[C@H](C)O3)[C@@H](C)C=CC=C3CO[C@@H]4[C@H](O)C(C)=C[C@@H](C(=O)O1)[C@]34O)O2 (some centres undefined) [Ivermectin],0.315 ± 0.013,0.361 ± 0.0096,0.291 ± 0.0046,0.393 ± 0.048,0.209 ± 0.0085,0.222 ± 0.0088,0.343 ± 0.072,0.318 ± 0.13,0.281 ± 0.035,0.28 ± 0.041,0.525 ± 0.066,0.473 ± 0.046,0.409 ± 0.038
CC[C@H]1OC(=O)[C@H](C)[C@@H](O[C@H]2C[C@@](C)(OC)[C@@H](O)[C@H](C)O2)[C@H](C)[C@@H](O[C@@H]2O[C@H](C)C[C@H](N(C)C)[C@H]2O)[C@](C)(OC)C[C@@H](C)C(=O)[C@H](C)[C@@H](O)[C@]1(C)O [Clarithromycin],0.0414 ± 0.00036,0.0421 ± 0.00026,0.04 ± 0.00071,0.0426 ± 0.00059,0.041 ± 0.0018,0.0437 ± 0.0036,0.0608 ± 0.013,0.0537 ± 0.0096,0.061 ± 0.0028,0.0632 ± 0.0078,0.055 ± 0.00044,0.0576 ± 0.0015,0.0524 ± 0.00061
CC(C)c1ccc2oc3nc(N)c(C(=O)O)cc3c(=O)c2c1 [Amlexanox],0.158 ± 0.003,0.157 ± 0.015,0.307 ± 0.0078,0.157 ± 0.0046,0.248 ± 0.024,0.166 ± 0.011,0.3928 ± 0.003,0.23 ± 0.056,0.197 ± 0.0066,0.206 ± 0.036,0.416 ± 0.015,0.0761 ± 0.019,0.279 ± 0.018
CC(=O)N(CC(C)C(=O)O)c1c(I)cc(I)c(N)c1I (centres undefined) [Iocetamic acid],0.213 ± 0.007,0.274 ± 0.0081,0.289 ± 0.0072,0.2 ± 0.01,0.265 ± 0.003,0.144 ± 0.0039,0.36 ± 0.022,0.268 ± 0.021,0.202 ± 0.018,0.202 ± 0.019,0.509 ± 0.026,0.183 ± 0.11,0.397 ± 0.011
OCCN1C[C@H](O)[C@@H](O)[C@H](O)[C@H]1CO [Miglitol],0.243 ± 0.0029,0.285 ± 0.0045,0.26 ± 0.0085,0.204 ± 0.02,0.184 ± 0.0057,0.145 ± 0.0034,0.358 ± 0.084,0.42 ± 0.084,0.207 ± 0.031,0.223 ± 0.029,0.583 ± 0.098,0.406 ± 0.011,0.324 ± 0.051
CCN1CCCC1CNC(=O)c1cc(S(N)(=O)=O)ccc1OC (centres undefined) [Sulpiride],0.2503 ± 0.0019,0.291 ± 0.012,0.248 ± 0.0039,0.198 ± 0.02,0.174 ± 0.0021,0.147 ± 0.0072,0.309 ± 0.099,0.423 ± 0.023,0.221 ± 0.037,0.253 ± 0.024,0.525 ± 0.011,0.419 ± 0.0074,0.35 ± 0.017
N=C(N)N1CCc2ccccc2C1 [Debrisoquin sulfate],0.237 ± 0.0047,0.288 ± 0.013,0.254 ± 0.0074,0.222 ± 0.036,0.174 ± 0.0076,0.147 ± 0.0083,0.373 ± 0.058,0.373 ± 0.027,0.209 ± 0.022,0.22 ± 0.039,0.567 ± 0.039,0.406 ± 0.01,0.334 ± 0.013
